Sequences and labels used below:
T1: UNK ZnF1-3 (human, UniProt Q9C0B0 31-174)
T1 sequence: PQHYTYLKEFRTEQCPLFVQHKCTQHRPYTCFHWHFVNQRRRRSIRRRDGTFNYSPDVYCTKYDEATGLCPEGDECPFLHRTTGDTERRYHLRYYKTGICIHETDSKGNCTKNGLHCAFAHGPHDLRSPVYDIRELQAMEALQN

B1: chr2:160855017:160855018:-_ENSMUSG00000057133_ENSMUST00000039782|mus_mus|FALSE|FALSE (ssRNA)
RNA: GGGAGUUCUACAGUCCGACGAUCAUCCUUUUCCAGUUCUUCCAUUGUGGCCCAUUUACAAUGUAAAUAGGAAAAAUUUCUAUACUUAACGUAGAAAAGCUCUAGGUCGAAUGGAGGUUCUCCUGGGUGAACCUCCUGGACAGUCAACAGAGGAUUGAGCAUCA
B2: chr7:150915252:150915253:-_ENSG00000033050_ENST00000287844|hu_mus|FALSE|FALSE (ssRNA)
RNA: GGGAGUUCUACAGUCCGACGAUCCUUCCCUGCUCCAUUGGGUCCUACCAGAGCCACUCGUGUGUCAAGAUCAAUACCAAAUUCUAGAUUAUUGUAGAUGCAAGGCCCGUCUUUCGUAUAUUUGAAGCUCACGUUCUGCACCAUCAACAGAGGAUUGAGCAUCA
B3: chr2:78753848:78753849:+_ENSMUSG00000027011_ENSMUST00000028398|mus_mus|FALSE|FALSE (ssRNA)
RNA: GGGAGUUCUACAGUCCGACGAUCGUUAUCUCCUUUAGGCCCAGCACUGCAGUUAGGAGGAGGAUCAAGGGUUAUCUCUGCUAGCUCCUUCUGAAUUCUUUUAGCACUAGUGGAUAACUUAGCAGUCGUUUUGCUAGAGAGUUUCAACAGAGGAUUGAGCAUCA
B4: chr11:30747457:30747458:+_ENSMUSG00000040850_ENSMUST00000041231|mus_mus|motif|central (ssRNA)
RNA: GGGAGUUCUACAGUCCGACGAUCACCCUUAAAGAGGCAGAAACGCCGGGGACUAAACUUAUCUCUUCCUUUUCUGUCUUCGGAAGAUAGAAAUGUGAUUAACUGCUCAACAAACUUAGGAUCAGAAAAACGAUCAUAUAUAAUCAACAGAGGAUUGAGCAUCA
B5: chr11:43534790:43534791:+_ENSMUSG00000044950_ENSMUST00000129229|mus_mus|FALSE|FALSE (ssRNA)
RNA: GGGAGUUCUACAGUCCGACGAUCUCUGAUUUUCUCAUGUGUUCUCCAUUCAUUAAACAAGAAAAAUUAAGGGGUUUCAUACUAUGUAUUUAGCAAAGACAAGGAAAUCUGAAAUCUCUGUUAAGAAUUCAUGUUCCAUGCACCCAACAGAGGAUUGAGCAUCA
B6: chr2:4828950:4828951:+_ENSMUSG00000026662_ENSMUST00000115019|mus_hu|FALSE|FALSE (ssRNA)
RNA: GGGAGUUCUACAGUCCGACGAUCUAAAAUCUAGUUUUUCCCGAUAAAUUGUACUUUAGGCAAAACCCUCCCAACGCUUCUAAAAUAAUACUAAAAGGGGCAUCUGAUUAUACAAGAGCAAUUUAAAAAAUUAAAUAUUUAUUUCAACAGAGGAUUGAGCAUCA
B7: chr2:4828950:4828951:+_ENSMUSG00000026662_ENSMUST00000115019|mus_hu|motif|central (ssRNA)
RNA: B6 RNA with U80G, A81G
B8: chr1:39494447:39494448:+_ENSG00000168653_ENST00000372967|hu_mus|hu_hu_hu_mus_False|68_88 (ssRNA)
RNA: GGGAGUUCUACAGUCCGACGAUCGCACCGAGCGGCGUUCUUAUAGGGCUGUUCACCGCUUAGGAACGUCAACCAUCGGUCCAGGCUGAUGCCCAGCUUUUUCUGUAUGUCAAGGAAAGGCAUGGCUCUGCAGUGCCCUUGUCACAACAGAGGAUUGAGCAUCA
B9: chr14:76904540:76904541:+_ENSMUSG00000022010_ENSMUST00000022587|mus_hu|motif|central (ssRNA)
RNA: GGGAGUUCUACAGUCCGACGAUCAAAGAAAUUGAAAAAUGUCUCAGUUGGUAAACUCCUAGAUCCAUCGCCACUGGUCGGCACCAUUGGGAUUUCAUGCAAUUGCAGCCAAAAACACCCUCGUGGAAAAAAAGAGGGAACACCCAACAGAGGAUUGAGCAUCA
B10: chr10:1038518:1038519:+_ENSG00000107937_ENST00000545048|hu_hu|hu_hu_hu_mus_False|28_58 (ssRNA)
RNA: GGGAGUUCUACAGUCCGACGAUCCAGUCUGUCAUGGUAAUUCUGUUGAGUAAAUUUGACUUUUCUCAUAUAAAAAUGUCUAAUGCGAUGAAUUUGAUAAUGUUUAUGAAUAACGGUUGGAGUCUUUCGUUGAGUCUUGGAUAACAACAGAGGAUUGAGCAUCA
B11: chr15:88518400:88518401:-_ENSMUSG00000022387_ENSMUST00000109381|mus_hu|FALSE|FALSE (ssRNA)
RNA: GGGAGUUCUACAGUCCGACGAUCCCCGUCUUAUUAAAUAAGUGGUACUCUGUGUAAAGAGCAUGAUUUACAAAAUUAUUAAACAUUCAAAAGUCUUUAAGAAAAAGCUACAUAUCAAAGAAAGUGACGCCAGCAGCACGGCCUCAACAGAGGAUUGAGCAUCA
B12: chr11:120466956:120466957:+_ENSMUSG00000025135_ENSMUST00000093140|mus_mus|FALSE|FALSE (ssRNA)
RNA: GGGAGUUCUACAGUCCGACGAUCCAAGCAGAGGCCUCCAGCACGGCUCGGAACUGUAAUGAGUUUUACUUAUUGAAUAAAGUGUCAAUGUGAUGGGAAAACAAAACAGUCAGCAAAGCUCCUUUCAACCUUGUCCCAGCCAAACAACAGAGGAUUGAGCAUCA
B13: chr7:90019461:90019462:+_ENSMUSG00000057706_ENSMUST00000082237|mus_hu|FALSE|FALSE (ssRNA)
RNA: GGGAGUUCUACAGUCCGACGAUCCGUCACAAUUGUGUGAUUAUUAAAAUAAUACAGUGUUCUUUGCCAUAAGGCCAUACUAAAAUAAAAAGAUUUAACCCAGCUACAAAAAAGUUCACUGAACUUAAAUUAAAAUACUUGUAACAACAGAGGAUUGAGCAUCA
B14: chr7:90019461:90019462:+_ENSMUSG00000057706_ENSMUST00000082237|mus_mus|FALSE|FALSE (ssRNA)
RNA: GGGAGUUCUACAGUCCGACGAUCCGUCACAAUCGUGUGAUUAUUAAAAUAAUACAGUGUUCUUUGCCAUAAGGCCAUACUAAAAAUAAAAAGAUUUAACCCAGCUACAAAAAAGUUCACUGAACUUAAAUUAAAAUACUUGUACAACAGAGGAUUGAGCAUCA
B15: chr15:88518400:88518401:-_ENSMUSG00000022387_ENSMUST00000109381|mus_mus|FALSE|FALSE (ssRNA)
RNA: GGGAGUUCUACAGUCCGACGAUCCCCGUCUUAUUAAAUAAGCGGUACUCUGUGUAAAGAGCAUGAUCUACAAAAUUAUUAAACAUUCAAAAGUCUUUAAAAAAAAAAAAAAACCCUACAGAUUAGAAUAAGUGAGGCCUCGGCCAACAGAGGAUUGAGCAUCA
B16: chr6:53132721:53132722:-_ENSG00000012660_ENST00000304434|hu_hu|FALSE|FALSE (ssRNA)
RNA: GGGAGUUCUACAGUCCGACGAUCUUACCUGUUUGACCACUGCCUCAAAUGUGUGAGAUGUGAUUUUAUGAUAAGCAGUCUAUUAUUUUUAAACAAGAGGUUCUAAACACAUCUUUAGAUUCUAAGCAGAAAGAAAUUACAAGUCAACAGAGGAUUGAGCAUCA
B17: chr14:35505469:35505470:+_ENSMUSG00000041408_ENSMUST00000048263|mus_hu|motif|central (ssRNA)
RNA: GGGAGUUCUACAGUCCGACGAUCCUGUAUGGUAACAUUACAAACUGACAAGCAAGAUGGAUGUAAAACAGUGUAAUCUCGGGUCCGUCCAACUGUCCCUCUAAAACUGGUCCCACAACUUACACCCCCUUUCUUUGCCUGAUUCAACAGAGGAUUGAGCAUCA
B18: chr6:72561926:72561927:-_ENSMUSG00000056429_ENSMUST00000070524|mus_mus|motif|central (ssRNA)
RNA: GGGAGUUCUACAGUCCGACGAUCGUAAAUAAAACAUCACCAGAGGAGAGUGUCAUCAAAGUGCCGGUGCAAAACCUGAAGCGGUCCCAUCUCUGCCAGCCCAGACUUGCCACCAAACCCCAGAGGAGGUCACAGUCUUUUCAUCAACAGAGGAUUGAGCAUCA
B19: chr2:153237265:153237266:-_ENSMUSG00000061411_ENSMUST00000109784|mus_mus|mus_mus_mus_hu_False|8_28 (ssRNA)
RNA: GGGAGUUCUACAGUCCGACGAUCAAAAAAAAAAAAAAAAAAGUGUCCUUGUGCCCAAAGUCUCAGGUGCUUGGAGUGUGGCUAGAAACAGCUCUUUUGGAUCCCACCUCUUUCAGAAACAAAAUGUCCAACUGGUGGAGGCAGCAACAGAGGAUUGAGCAUCA
B20: 130210676_130211900_346_CDS_ENSG00000197958_ENST00000361436|human|control|control (ssRNA)
RNA: GGGAGUUCUACAGUCCGACGAUCAAAAGUGAUAUUCCCACUGUGUUUAAUGUUUUUCUGUUUCUUUCUGUCUCUUGGUGGUUCCUUGAGGGCUUUGAUGAUCAGGGCAGAGGCAGAAGGCACCACCUCAAUCUGGGCCUGUCUCAACAGAGGAUUGAGCAUCA
B21: chr2:153237265:153237266:-_ENSMUSG00000061411_ENSMUST00000109784|mus_mus|mus_mus_mus_hu_False|1_8 (ssRNA)
RNA: B19 RNA with G115A, G137A, A138G, G140C, C141A, A142G
B22: 26295160_26295280_2512_CDS_ENSMUSG00000026924_ENSMUST00000091252|mouse|control|control (ssRNA)
RNA: GGGAGUUCUACAGUCCGACGAUCUCCCUUUUCUGGAUGAUGAACAACCUCUGAAGGUUUUGGUUUUACAGGAACAUAAAGUGCAGGGGCAGCAGGGGCUAGAAGGACAUUGCCACCAAAAUCUGGCAGCUCAUUUUGUGCCCACAACAGAGGAUUGAGCAUCA
B23: chr2:153237265:153237266:-_ENSMUSG00000061411_ENSMUST00000109784|mus_mus|mus_mus_mus_hu_False|8_78 (ssRNA)
RNA: B19 RNA with G66A, G115A
B24: chr2:153237265:153237266:-_ENSMUSG00000061411_ENSMUST00000109784|mus_mus|mus_mus_mus_hu_False|8_58 (ssRNA)
RNA: B19 RNA with U78C, G79A, G115A
B25: chr8:80553714:80553715:+_ENSG00000104435_ENST00000220876|hu_mus|FALSE|FALSE (ssRNA)
RNA: GGGAGUUCUACAGUCCGACGAUCAGCCUCCAGCUUUUUCUGAAUCUCCUCCAGAGACAGGUCUUUCUUCUUUGGAGAAGCUAGAGUUCGUGGAGCUUCUGAGAUGGGAGAUGGUGGCUUCAAGAUCAGCUCAAAAGCCUGGCCCAACAGAGGAUUGAGCAUCA

Positions count from the first letter of the chain named. Over roughly 24,000 sequences, “enrichment r” has its median near 0.99; the highest 2% begin near 3.7. This excerpt belongs to a sample that is enriched for the highest values.

The target in this test is T1, UNK ZnF1-3. In words: nsRBNS (natural sequence RNA bind-n-seq); RBNS binding buffer (assumed for nsRBNS): 25 mM Tris pH 7.5, 150 mM KCl, 3 mM MgCl2, 0.01% Triton X-100, 500 ug/ml BSA, 20 U/ml SUPERase-In, 4 C; UNK is unkempt and MSI1 is Musashi-1; names of the RNAs are library labels; protein concentration not given here; high values mean tight binding.
Take B1: the binding signal amounted to 0.614 enrichment R.
The figure for B2 is 1.41 enrichment R.
Molecule B3 gave a binding signal of 1.05 enrichment R.
The figure for B4 is 0.632 enrichment R.
Consider B5, for which the binding signal turned out to be 0.874 enrichment R.
Consider B6, for which the binding signal was 6.73 enrichment R.
B7 registered a binding signal of 4.08 enrichment R.
Turning to B8, the binding signal came to 0.613 enrichment R.
For B9, the binding signal was 1.75 enrichment R.
B10 returned a binding signal of 1.2 enrichment R.
With B11, the binding signal came to 10 enrichment R.
As for B12, the binding signal stood at 1.39 enrichment R.
For the molecule B13, the binding signal is 3.55 enrichment R.
On to B14, for which the binding signal was found to be 3.43 enrichment R.
For B15, the binding signal turned out to be 6.27 enrichment R.
Take B16: the binding signal turned out to be 1.61 enrichment R.
The figure for B17 is 1.1 enrichment R.
As to B18, the binding signal was found to be 3.38 enrichment R.
The figure for B19 is 3.73 enrichment R; for B20 it is 0.682 enrichment R; for B21 it is 4.46 enrichment R.
Molecule B22 returned a binding signal of 1.58 enrichment R.
The figure for B23 is 4.8 enrichment R.
In turn, B24 yielded a binding signal of 3.36 enrichment R.
The figure for B25 is 0.56 enrichment R.
